Rows were chosen to be rich in hits. Some 4.2% of all compounds tested hit in one or more screens of this group.
Wnt act: Wnt/beta-catenin pathway activation. actives 1.2% (n = 300,000). Wnt/beta-catenin reporter cell assay, activator, plate reader. activation, % at 9.35 µM; in the data active means activation above about 30%, passing the limit was not always enough; inconclusive means no clear call, values can overlap the other calls;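 further: 0% = neutral control wells and 100% = positive control wells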
esBAF inh: inhibitors of esBAF chromatin remodeling in mouse ES cells; AID 602393; actives 2% (n = 350,000); reporter increase, % at 12.5 µM; Bmi1-luciferase knock-in reporter, 24 h; 100% = twice the neutral-well signal; in the data active means activation above about 40%; inconclusive means no clear call, values can overlap the other calls;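 further: 0% = median of the plate's neutral control wells and 100% = double that signal; a rise in the Bmi1 reporter signal indicates esBAF inhibition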
MITF act: MITF TRPM1 promoter activation in melanoma cells; SK-MEL-5 TRPM1-promoter luciferase, 24 h; % of positive control, neutral wells = 0; activation, % at 12.5 µM; actives 0.75% (n = 300,000);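 active means mean activation of at least 80% with every replicate also reaching 80%; inconclusive means mean reaches 80% but some replicate falls short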;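 further: 0% = neutral control wells and 100% = parthenolide positive control wells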
AHR activator: activators of human aryl hydrocarbon receptor | activation, % at 5 µM | AID 2796 | actives 2.5% (n = 320,000) | P35869 | AHR-responsive luciferase reporter cells, luminescence; in the data active means activation above about 47%;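 further: 0% = vehicle wells and 100% = reference agonist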
Target sequence (P35869 whole entry, looked up): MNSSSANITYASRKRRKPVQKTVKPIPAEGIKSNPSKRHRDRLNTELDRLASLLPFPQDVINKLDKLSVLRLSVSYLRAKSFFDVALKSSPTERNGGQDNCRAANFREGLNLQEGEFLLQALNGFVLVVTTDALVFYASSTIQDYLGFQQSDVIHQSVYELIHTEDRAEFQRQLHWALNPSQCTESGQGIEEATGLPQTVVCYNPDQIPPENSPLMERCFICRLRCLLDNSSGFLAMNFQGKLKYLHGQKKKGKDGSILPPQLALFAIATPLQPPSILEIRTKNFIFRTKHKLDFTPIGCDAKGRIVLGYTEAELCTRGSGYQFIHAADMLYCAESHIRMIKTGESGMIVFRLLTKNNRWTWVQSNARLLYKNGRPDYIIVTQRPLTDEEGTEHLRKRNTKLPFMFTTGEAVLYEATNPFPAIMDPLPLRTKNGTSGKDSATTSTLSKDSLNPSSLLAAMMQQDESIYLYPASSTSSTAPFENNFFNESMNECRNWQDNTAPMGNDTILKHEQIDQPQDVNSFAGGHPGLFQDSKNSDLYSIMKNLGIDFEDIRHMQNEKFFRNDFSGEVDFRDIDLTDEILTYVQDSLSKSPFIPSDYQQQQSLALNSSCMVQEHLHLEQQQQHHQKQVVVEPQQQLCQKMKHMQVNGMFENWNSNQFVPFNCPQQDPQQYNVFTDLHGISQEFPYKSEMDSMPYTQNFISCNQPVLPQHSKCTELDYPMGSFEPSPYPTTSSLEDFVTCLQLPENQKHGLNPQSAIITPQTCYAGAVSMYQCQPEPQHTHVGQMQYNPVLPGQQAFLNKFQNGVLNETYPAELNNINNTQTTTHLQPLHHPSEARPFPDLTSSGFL
FXN GAA850 act: increases GAA850 frataxin promoter reporter activity; HEK293 lucGAA850 FXN promoter luciferase reporter, 24 h; percent of 10 µM SAHA response; activation, % at 6 µM; actives 0.56% (n = 360,000); AID 540364;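 active means activation above the average of all compounds screened plus 3 SD, cutoff fixed separately per campaign, cut at about 7.5% in these data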;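 further: 0% = DMSO wells and 100% = 10 µM SAHA wells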
AHR act cf: confirmation of human aryl hydrocarbon receptor activators; shares compounds with AHR activator; human cells, AHR-responsive luciferase reporter, luminescence; actives 87% (n = 2,300); activation, % at 9 µM; in the data active means activation above about 49%;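 further: HepG2 hepatoma cells carrying a DRE-driven firefly luciferase reporter; 0% = vehicle wells and 100% = reference agonist wells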
PXR counter: counter-screen for AHR activators: human PXR activators | cell-based PXR reporter, luciferase luminescence | actives 88% (n = 2,300) | shares compounds with AHR activator | AID 434939 | activation, % at 11.6 µM; in the data active means activation above about 11%;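 further: human hepatoma DPX-2 cells expressing full-length human PXR; 0% = DMSO and 100% = reference agonist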
* = called active by the depositor.

Screening CN(C)CC(=O)N1[C@H](C(=O)NC2CCC2)[C@@H](CO)[C@@H]2Cn3c(ccc(-c4ccccc4)c3=O)[C@@H]21 returned esBAF inh -2.
`CS(=O)(=O)Nc1ccc2c(c1)[C@@H]1C[C@H](CC(=O)NCc3ccncc3)O[C@H](CO)[C@@H]1O2` gave esBAF inh 1.
`N#C/C(=C\c1ccc[nH]1)C(=O)Nc1ccccc1Cl` gave Wnt act 24, esBAF inh 28, MITF act -2, AHR activator 96*, FXN GAA850 act 5, AHR act cf 100* and PXR counter 29*.
For O=C(/C=C/c1c[nH]c2ccccc12)c1ccccc1 the results were MITF act 33, AHR activator 93*, FXN GAA850 act 5, AHR act cf 105* and PXR counter 28*.
Screening COc1ccc(CN2CC[C@H]3C=CCc4cccc(c43)C2)cc1 returned Wnt act -5, esBAF inh -7, MITF act 1, AHR activator 82*, FXN GAA850 act -1, AHR act cf 9 and PXR counter 26*.
O=C(Nc1ccc(Cl)cc1)c1ccc(S(=O)(=O)N2CCOCC2)cc1 was read as Wnt act 1, esBAF inh 14, MITF act -2, AHR activator 80*, FXN GAA850 act -2, AHR act cf 86* and PXR counter 17*.
`O=C(Nc1ccccc1C(=O)Nc1ccc(Cl)cc1)c1cccnc1` gave Wnt act 2, esBAF inh 5, MITF act -4, AHR activator 86*, FXN GAA850 act 0, AHR act cf 56* and PXR counter 31*.
For CCOc1cc(-c2nc(-c3ccccc3OC)no2)cc(OCC)c1OCC the results were esBAF inh -7, MITF act -3, AHR activator 17 and FXN GAA850 act -1.
For Cc1cccc(NC2=C(NCCO)C(=O)c3ccccc3C2=O)c1 the results were Wnt act 3, MITF act -22, AHR activator 113*, FXN GAA850 act 2, AHR act cf 77* and PXR counter 65*.
Screening C[C@H]1CN([C@@H](C)CO)C(=O)Cc2cc(NC(=O)Cn3cnnn3)ccc2O[C@@H]1CN(C)Cc1ccc(Cl)c(Cl)c1 returned esBAF inh 4.
`CC(=O)c1nn(-c2ccc(Cl)cc2)cc1C(=O)c1ccccc1` gave Wnt act 2, AHR activator 4 and FXN GAA850 act 1.
Cn1cncc1C#Cc1c(C=O)n(C)c2ccccc12 was read as Wnt act 1, esBAF inh 5, MITF act 5, AHR activator 114*, FXN GAA850 act 3, AHR act cf 109* and PXR counter 23*.
Cc1cccc(NC(=S)Nc2cccc(C(F)(F)F)c2)n1 was read as Wnt act 6, MITF act 4, AHR activator 104*, FXN GAA850 act 4, AHR act cf 125* and PXR counter 23*.
Screening Brc1ccc2ncnc(Nc3ccc(N4CCOCC4)cc3)c2c1 returned MITF act -8, AHR activator 92*, FXN GAA850 act -9 and AHR act cf 63*.
For Cc1cccc(-c2cc3nc(-c4ccccc4)cc(=O)n3[nH]2)c1 the results were Wnt act inconclusive, esBAF inh 17, MITF act 50, AHR activator 89*, FXN GAA850 act 4, AHR act cf 105* and PXR counter 34*.
`C=CCn1c(O)c(N=NC(=S)Nc2cccc(C)c2)c2ccccc21` gave Wnt act -6, MITF act -9, AHR activator 123*, FXN GAA850 act 4, AHR act cf 78* and PXR counter 59*.
Screening COc1ccc(/C=C/C(=O)Oc2ccc(C)c(C)c2)cc1OC returned Wnt act -7, MITF act 12, AHR activator 0 and FXN GAA850 act 4.
COc1ccc2nc(-c3cccc(N)c3)[nH]c2c1 was read as Wnt act 3, esBAF inh -30, MITF act 58, AHR activator 24 and FXN GAA850 act -4.
Screening O=C(Oc1ccccc1)N1CCCCC1 returned Wnt act 2, esBAF inh -6 and FXN GAA850 act -1.
`CCOc1ccccc1C(=O)Nc1nnc(CC)s1` gave Wnt act 5, esBAF inh 12, MITF act 9, AHR activator 96*, FXN GAA850 act 3, AHR act cf 70* and PXR counter 22*.
For Cc1ccc(-c2nc3ncccc3o2)cc1NC(=O)C(C)(C)C the results were Wnt act 2, esBAF inh -13, AHR activator 91*, FXN GAA850 act 2, AHR act cf 91* and PXR counter 32*.
Screening C[C@H](C(=O)N(C)C[C@@H]1OCc2ccccc2-c2ccccc2C(=O)N([C@H](C)CO)C[C@H]1C)c1ccccc1 returned esBAF inh -2.
For O=C(NCCCNCc1ccccc1)c1ccncc1 the results were esBAF inh 2, MITF act 10, AHR activator 1 and FXN GAA850 act 4.
Cc1c(C(=O)Nc2ccc(N3CCOCC3)cc2)oc2ccccc12 was read as AHR activator 85*, FXN GAA850 act 4, AHR act cf 131* and PXR counter 19*.
Cc1noc(C)c1NC(=O)Nc1ccc2c(c1)C(=O)N([C@H](C)CO)C[C@H](C)[C@@H](CN(C)C(=O)CCCN(C)C)OCCCC[C@@H](C)O2 was read as esBAF inh 0.
`C[C@@H]1CN([C@H](C)CO)S(=O)(=O)c2ccc(-c3cccnc3)cc2O[C@H]1CN(C)Cc1ccncc1` gave esBAF inh 7.
CN1CCc2c(sc(NC(=O)C3COc4ccccc4O3)c2C(N)=O)C1 (stereo unspecified) was read as Wnt act 4, esBAF inh 34, MITF act 25, AHR activator 4 and FXN GAA850 act 2.
`CNC(=O)c1[nH]cnc1C(=O)Nc1ccc(Cl)cc1` gave Wnt act 16, esBAF inh 32, MITF act 4, AHR activator 121*, FXN GAA850 act 1, AHR act cf 172* and PXR counter 35*.
For C[C@@H]1CN([C@@H](C)CO)C(=O)c2cc(C#CC(C)(C)O)cnc2O[C@H]1CN(C)C(=O)CC1CC1 the results were esBAF inh 0.
`CCc1nc2cc(C)nn2c2nc3ccccc3n12` gave esBAF inh 28, MITF act 12, AHR activator 91*, FXN GAA850 act 4, AHR act cf 99* and PXR counter 30*.

Compound activity from PubChem BioAssay.
